Results: PubChem BioAssay (NCI)
About 83,000 compounds went through this panel and 20% of them were active in at least one assay; those are over-represented in the sample as a whole.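 Activity criterion: percent growth below 10, measured after cells in 96-well plates were exposed to a single compound concentration for 48 hours.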 A number with no mark means an inactive call. Activity calls are given as the source filed them.

Tests used:
Assay in all cases: NCI-60 one-dose screen, 48 h (100 = growth as untreated, 0 = no growth, -100 = all killed)
Details in all cases: 10 µM
BT-549 breast = tested on: BT-549 breast
MDA-MB-435 melanoma = tested on: MDA-MB-435 melanoma
SW-620 colon = tested on: SW-620 colon
MCF7 breast = tested on: MCF7 breast
HCT-116 colon = tested on: HCT-116 colon
HCC-2998 colon = tested on: HCC-2998 colon
KM12 colon = tested on: KM12 colon

Compound | growth (BT-549 breast) | growth (MDA-MB-435 melanoma) | growth (SW-620 colon) | growth (MCF7 breast) | growth (HCT-116 colon) | growth (HCC-2998 colon) | growth (KM12 colon)
CN(C)CCN1C(=O)c2cccc3cc(N)cc(c23)C1=O | 46.9% | 33.7% | 21% | 7.96% (active) | 13.7% | 15.4% | 28.8%
CN(C)N=Nc1nn(C(=O)Nc2ccc(Cc3ccccc3)cc2)c2ccccc12 | 75% | 48.5% | 34.4% | 21.1% | 62.1% | 10.1% | 12.9%
Cn1c(C(N)=O)cc2c1-c1nc(Nc3ccccc3)ncc1CCC2 | 33.7% | 45% | 57.2% | 38.7% | 25.8% | 73.1% | 7.9% (active)
CCCCOC(=O)Oc1ccc(C(=O)Oc2ccc(OCC)cc2)cc1 | 85.9% | 93.4% | 110% | 123% | 98.2% | 102% | 94.8%
Nc1nc(-c2ccccc2Cl)cc(-c2ccc(Cl)cc2Cl)n1 | 75.3% | 0.0733% (active) | 39% | 45.7% | 33% | 83.6% | 53.8%
COc1cc(-c2cc(C(=O)N3CCN(C(=O)c4ccccc4NCc4cccs4)CC3)nc3cc(-c4ccccc4)nn23)cc(OC)c1OC | 83.8% | 6.28% (active) | 51% | 23.6% | 55.9% | 101% | 27.5%
O=c1[nH]c(-c2ccc(Cl)cc2)nc2sc3c(c12)CCCC3 | 92.3% | 93.2% | 58.8% | 36% | 60.9% | 109% | 97.6%
O=C1c2ccc3c4c(ccc(c24)C(=O)N1CCNCc1ccccc1)C(=O)N(CCNCc1ccccc1)C3=O | -21.3% (active) | -75.6% (active) | 3.88% (active) | -45.4% (active) | -18% (active) | -92.2% (active) | -43.3% (active)
O=C(Nc1ccncc1)C(=O)c1cn(S(=O)(=O)c2ccc(F)cc2)c2ccccc12 | 36.9% | -20.3% (active) | 12% | 12.6% | 11.6% | 61.6% | 18.1%
O=C(N/N=C/c1cc2ccccc2c2ccccc12)c1cc(O)c(O)c(O)c1 | 49.4% | 35.3% | 25.4% | 67.6% | 26% | 94.5% | 83.2%
Clc1ccc(Nc2ccnc(NCCCNc3ccnc4cc(Cl)ccc34)n2)cc1 | 0.946% (active) | -87.3% (active) | -60.9% (active) | -89.8% (active) | -78.3% (active) | -88.9% (active) | -16.2% (active)
Nc1ncnc2[nH]c(=O)[nH]c12 | 122% | 96.4% | 110% | 100% | 91.3% | 111% | 99.8%
O=C(c1cccs1)c1ccccc1Cc1ccccc1 | 106% | 103% | 104% | 102% | 113% | 114% | 104%
Cc1ccc(C(=O)Nc2cccc(F)c2)cc1NC(=O)C1(c2ncnc3[nH]ccc23)CC1 | 93.4% | 74% | 67% | 87.1% | 44.5% | 60.5% | 82.7%
COc1ccc(N=C2C(=Nc3ccc(OC)cc3)N(c3ccc(N(C)C)cc3)C(=S)N2c2ccc(OC)cc2)cc1 | 75.1% | 86.5% | 94.7% | 84.9% | 81.6% | 105% | 86.8%
CC(C)=NNc1ncnc2c1ncn2C1OC(CO)C(O)C1O (stereo not given) | 43% | 18% | 9.33% (active) | 12.2% | 1.45% (active) | -10.2% (active) | 2.36% (active)
COc1ccc(OC)c(/C=C/c2nc(SC)n(-c3ccc(Cl)cc3)n2)c1 | 80% | 8.73% (active) | 77.4% | 46.7% | 59.8% | 69.6% | 53.1%
CC12O[C@H](C[C@@H](O)[C@H]1O)n1c3ccccc3c3c4c(c5c6ccccc6n2c5c31)C(=O)N(CCCN)C4=O | 72.9% | 32.5% | 20.4% | 12.2% | 13.4% | 44.8% | 38%

Compound | growth (BT-549 breast) | growth (MDA-MB-435 melanoma) | growth (SW-620 colon) | growth (MCF7 breast) | growth (HCT-116 colon) | growth (HCC-2998 colon) | growth (KM12 colon)
COc1ccc(-c2nn(-c3cccc(NC(=O)c4ccc5c(c4)OCCO5)c3)cc2-c2ccncc2)cc1Cl | 34.2% | -61.8% (active) | 18.3% | 2.05% (active) | 15.3% | 46.5% | 9.37% (active)
COc1ccc(-c2nn(-c3cccc(NC(=O)c4ccc(Cl)c(Cl)c4)c3)cc2-c2ccncc2)cc1Cl | 95.4% | 24.8% | 81.5% | 72.1% | 69.6% | 82% | 55.8%
Cc1cccc(Cl)c1NC(=O)c1ccc2nc(NC(=O)NC3CCN(C)CC3)sc2c1 | 98.2% | 82.9% | 98.4% | 94% | 81.9% | 105% | 105%
Cc1ccc(S(=O)(=O)Oc2ccc3c4c(c(=O)oc3c2)CCCCC4)cc1 | 47.3% | 57% | 30.2% | 50.5% | 36.7% | 51.4% | 35.3%
C/C(N)=C(\C#N)C(=O)c1ccccc1 | 113% | 100% | 106% | 96.6% | 102% | 102% | 107%
COc1cc(Nc2ccnc(NCCNc3ccnc4cc(Cl)ccc34)n2)cc(OC)c1 | 51.4% | -50.7% (active) | 19.9% | 8.25% (active) | -20.2% (active) | 29.7% | 55.3%
O=C(Nc1cccc(-n2cc(-c3ccncc3)c(-c3cc(O)cc(Cl)c3)n2)c1)c1ccc(N2CCOCC2)c(C(F)(F)F)c1 | 52.2% | 23% | -26.2% (active) | 29.7% | 12.7% | -3.65% (active) | 9.89% (active)
Fc1ccc(-c2nnc(-c3c(-c4ccc(F)cc4)nc4ccccn34)o2)cc1 | 60.2% | 85.1% | 91.1% | 59.8% | 45.4% | 94.1% | 79.9%
Cn1c([N+](=O)[O-])cnc1/C=C1\Oc2ccc(Cl)cc2C1=O | -35.7% (active) | -62.7% (active) | -61.6% (active) | 1.32% (active) | -46.6% (active) | -58.6% (active) | -37% (active)
COc1ccc(-c2nn(-c3cccc(NC(=O)c4cc(C(F)(F)F)cc(C(F)(F)F)c4)c3)cc2-c2ccncc2)cc1Cl | 87.3% | 6.11% (active) | 79.2% | 54.2% | 57.6% | 71.1% | 48.8%
Nc1ncn(C2OC(CO)C(O)C2O)c(=O)n1 (stereo not given) | -9.44% (active) | 3.05% (active) | 29.3% | 11.5% | -32% (active) | -1.48% (active) | -15.8% (active)
c1ccc2c(-c3nc(N4CCOCC4)c4c5c(sc4n3)CCCCCC5)cccc2c1 | 97.9% | 111% | 108% | 91.8% | 109% | 106% | 109%
CCN(CC)CCSCCN(CC)CC | 105% | 101% | 99.2% | 99.1% | 107% | 119% | 107%
COc1cc(Cl)cc(-c2nn(-c3cccc(NC(=O)Nc4cc(C(F)(F)F)cc(C(F)(F)F)c4)c3)cc2-c2ccncc2)c1 | 6.61% (active) | -19.5% (active) | 7.18% (active) | 3.81% (active) | -4.6% (active) | 9.5% (active) | 12.2%
O=C(Nc1cccc(-n2cc(-c3ccncc3)c(-c3ccc(O)c(Cl)c3)n2)c1)c1ccc(Cl)c(Cl)c1 | 68.5% | 47.2% | 28.2% | 35.5% | 44.4% | 54.3% | 43.9%
O=C1/C(=C/c2ccc([N+](=O)[O-])s2)Oc2ccccc21 | -83.2% (active) | -58.1% (active) | -61.3% (active) | 1.53% (active) | -45.4% (active) | -71.4% (active) | -58.9% (active)
COc1ccccc1CNCCCN1C(=O)c2ccc3c4c(ccc(c24)C1=O)C(=O)N(CCCN)C3=O | -43.4% (active) | -88.3% (active) | -69.8% (active) | -29.4% (active) | -4.19% (active) | -56.8% (active) | 4.38% (active)
